Compound activity (PubChem BioAssay)
FBA Mtb inh – Mtb FBA enzyme inhibitors, primary screen, biochemical, fluorescence, strain H37Rv | inhibition, % at 1 µM | 2.3% of 360,000 active | AID 588726, 2011 | purified M. tuberculosis FBA, fluorescence read-out | Fructose-bisphosphate aldolase (Mycobacterium tuberculosis (strain ATCC 25618 / H37Rv)), …
Target sequence (P9WQA3 whole entry, looked up): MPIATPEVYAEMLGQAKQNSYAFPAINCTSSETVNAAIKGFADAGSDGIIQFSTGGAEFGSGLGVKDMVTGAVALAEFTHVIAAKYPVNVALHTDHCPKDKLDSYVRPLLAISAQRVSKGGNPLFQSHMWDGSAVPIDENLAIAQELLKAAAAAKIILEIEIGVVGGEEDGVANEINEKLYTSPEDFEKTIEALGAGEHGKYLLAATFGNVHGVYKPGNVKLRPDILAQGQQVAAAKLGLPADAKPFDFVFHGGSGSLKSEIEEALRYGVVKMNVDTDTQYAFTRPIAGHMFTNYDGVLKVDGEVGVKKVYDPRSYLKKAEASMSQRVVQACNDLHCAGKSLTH
CCHF vOTU inh – CCHFV vOTU protease inhibitors, primary screen, biochemical, Pep-AMC substrate, fluorescence. Crimean-Congo hemorrhagic fever virus L polyprotein viral ovarian tumor (vOTU) protease …. inhibition, % at 11.5 µM. 0.55% of 370,000 active. AID 651958, 2012; in the data active means inhibition above about 30%
GDH-TPI counter-1 – GDH-TPI coupling enzyme inhibitors, primary screen, artefact control for M. tuberculosis FBA inhibitor project, biochemical, absorbance, full deck. 1.2% of 360,000 active. inhibition, % at 4.8 µM. GDH-TPI coupled enzyme counterscreen, NADH absorbance; in the data active means inhibition above about 30%
Vc quorum ag – inducers of Vibrio cholerae quorum light production without autoinducers, primary screen, BH1578 luxS cqsA deficient, single point | AID 588436, 2011 | 0.16% of 350,000 active | activation, % at 18.7 µM | V. cholerae BH1578 lux reporter, luminescence, 6 h; in the data active means activation mostly above about 9.7%, no sharp cut-off
Mtb FBA inh conf – M. tuberculosis aldolase blockers, biochemical, fluorescence, strain H37Rv, confirmation; shares compounds with FBA Mtb inh; purified M. tuberculosis FBA, fluorescence read-out; inhibition, % at 1 µM; 78% of 5,600 active; AID 651616, 2012
GDH-TPI counter-2 – GDH-TPI coupling enzyme inhibitors, artefact control for M. tuberculosis FBA inhibitor project, biochemical, fluorescence, high throughput. inhibition, % at 1 µM. 81% of 5,600 active. AID 652141, 2013. GDH-TPI coupled enzyme counterscreen. shares compounds with FBA Mtb inh; in the data active means inhibition above about 10%
GDH-TPI dose – GDH-TPI coupling enzyme inhibitors, dose response, artefact control for M. tuberculosis FBA inhibitor project, biochemical, fluorescence, IC50. shares compounds with FBA Mtb inh. GDH-TPI coupled enzyme assay, artifact counterscreen. IC50, µM. 79% of 170 active. AID 652145, 2013; call rule not given here
A number is an active result; 0 = inactive; - = no result given; + = active, no number. An excerpt weighted towards active compounds, which were near 3.9% of everything screened. Unless noted, no stated cut-off is given here; in the data, active means inhibition above about 27%; inactive means the rest.

SMILES	FBA Mtb inh	CCHF vOTU inh	GDH-TPI counter-1	Vc quorum ag	Mtb FBA inh conf	GDH-TPI counter-2	others
COc1ccc2c3c(c(=O)oc2c1OCC(=O)O)CCCC3	0	0	0	0	-	-
CCn1ncc(-c2ccnc3cc(C(=O)O)nn23)c1C	68	0	0	0	137	131
CC(=O)Nc1cnc(-c2ccccc2C(C)=O)cn1	0	0	0	0	-	-
COc1ccc2c(C)c(CC(=O)N3C[C@H]4C[C@@H](C3)c3cccc(=O)n3C4)c(=O)oc2c1OC	30	0	0	0	0	0
CC(C#N)(NC(=O)COC(=O)c1ccccc1NCCO)C1CC1 (stereo not given)	99.4	0	0	0	51.7	39.1
CCOC(=O)N1CCN(C(=O)C[C@@H]2C[C@@]3(C(=O)OC)CC(C)(C)CC=C3N(Cc3ccccc3)C2=O)CC1	-	0	-	-	-	-
Cc1cc(=O)n2[nH]c(C(F)(F)F)c(-c3ccccc3)c2n1	64	-	0	0	165	135
COc1ccccc1-c1nc2ccccc2nc1-c1ccccc1OC	28	0	0	0	166	140
N#Cc1nc(COc2ccc(F)cc2)oc1N1CCCC1	0	0	0	-	-	-
Cc1cc2c(=O)n(CC(=O)NCC(=O)N3CCN(Cc4ccccc4)CC3)cnc2s1	0	0	0	0	-	-
CC(=O)N1c2ccc(S(=O)(=O)NCCc3ccccc3)cc2CC1C (stereo not given)	0	0	0	0	-	-
Cc1ccc(S(=O)(=O)Nc2ccc3nc(C)sc3c2)cc1	0	-	0	0	-	-
Cc1c(Cl)cccc1NS(=O)(=O)c1c(C(=O)N2CCOCC2)c(C)n(C)c1C	0	0	0	0	-	-
COCCCN1CN(S(=O)(=O)c2ccc(C)cc2C)c2nc3ccccc3nc21	28	0	32	0	71	69
O=c1cc(Nc2ccc3c(c2)OCCO3)[nH]c(=O)n1-c1ccc(Cl)cc1	33	0	0	0	78	69
O=C1Nc2cc(Cl)c(Cl)cc2N(O)N1c1ccc(Cl)cc1	0	0	0	0	-	-
CCN1CCN(CCCNC(=O)Cn2nc(C)n3nc(-c4ccccc4)cc3c2=O)CC1	0	0	0	0	-	-
CC(=O)Nc1ccc(NC(=O)CSc2nc3nc(C)cc(C)c3c(=O)[nH]2)cc1	0	0	0	0	-	-
COc1ccc(-c2c(C#N)c(N)nc3c2CCCC3)cc1OC	0	0	0	0	-	-
O=C(CNC(=O)c1ccc(F)cc1)N/N=C/c1cccnc1	0	0	0	0	-	-
COc1ccc2cc(C(=O)CS(=O)(=O)c3ccccc3)c(=O)oc2c1	57	0	0	0	56	46
Nc1nc2nc(-c3ccc(OCc4ccccc4)cc3)cc(C(F)(F)F)n2n1	36	0	0	0	+	+
COc1ccc(C)cc1S(=O)(=O)Nc1cccc(-c2cn3cccnc3n2)c1	89.3	0	0	0	0	0
O=S(=O)(Nc1cccc(-c2cn3cccnc3n2)c1)c1ccc(Cl)cc1	56.4	0	0	0	0	0
CC(/C=C/c1ccc(N(C)C)cc1)=N/N=C1/NC(=O)CC(C(=O)Nc2ccc(Cl)cc2)S1 (stereo not given)	0	0	0	0	-	-
SMILES	FBA Mtb inh	CCHF vOTU inh	GDH-TPI counter-1	Vc quorum ag	Mtb FBA inh conf	GDH-TPI counter-2	others
O=C(O)Cn1c(=O)c(-c2ccccc2)nc2ccccc21	56	0	0	0	119	88
O=C(CCCC(=O)OCC(Cl)=C(Cl)Cl)Nc1ccccc1F	0	0	0	0	-	-
CC(=O)c1ccc(C(=O)Nc2sc3c(c2C(N)=O)CCN(Cc2ccccc2)C3)cc1	0	0	0	0	-	-
CCCc1nc2nc(C)c(NS(=O)(=O)c3ccc(Cl)cc3)c(=O)n2[nH]1	0	0	0	0	-	-
CCOC(=O)c1nn(-c2ccc(OCC)cc2)c2nc(CC(C)C)c(C#N)c(=O)n12	104	0	0	0	0	0
Cc1ccc(NCN2C(=O)c3ccccc3C2=O)c(C)n1	-	0	-	-	-	-
CCc1cc(C(=O)N2CCN(c3ccccn3)CC2)sc1C	0	0	0	0	-	-
c1ccc(-c2nc3ccccn3c2NCc2ccc3c(c2)OCO3)cc1	0	0	0	0	-	-
CC1=C(C#N)C(c2ccc(O)cc2)C2=C(CCCC2=O)N1 (stereo not given)	0	0	0	0	-	-
Cn1cccc1/C=C1\SC(=S)N(NC(=O)c2ccc(F)cc2)C1=O	0	0	0	0	-	-
Cc1ccc(-c2cc(C(=O)NCC(c3ccccc3)N(C)C)c3ccccc3n2)o1 (stereo not given)	71	0	0	0	54	46
N=c1oc2cc(O)ccc2cc1C(=O)Nc1ccc(Br)cc1	73	0	0	0	0	15
CC1(C)S[C@@H]2[C@H](NC(=O)[C@H](N)c3ccccc3)C(=O)N2[C@H]1C(=O)OC1OC(=O)c2ccccc21 (stereo not given in full)	66	0	0	0	+	160
CC(=O)c1cc(F)c(N2CCN(C(=O)COc3ccccc3F)CC2)cc1C	38	0	0	0	0	0
O=C(Cc1cccc2ccccc12)Nc1ccc(-c2cc3ccccc3oc2=O)cc1	53	0	0	0	75	49
Cc1cc(OCC(=O)NCCCN2CCOCC2)c2c(C)c(C)c(=O)oc2c1	86	0	0	0	129	144
Cc1cccc(N(Cc2cc3ccc(C)cc3[nH]c2=O)S(=O)(=O)c2ccccc2)c1	0	0	0	0	-	-
Cc1cc(N2CC(C)OC(C)C2)n2cc(-c3ccccc3)nc2n1 (stereo not given)	63	0	0	0	+	+
C=CCn1c(=O)c(C(=O)Nc2ccccc2O)c(O)c2ccccc21	29	0	0	0	0	24
CCc1nc2oc(C(=O)c3ccccc3)c(N)c2c2c1COC(C)(C)C2	0	0	0	0	-	-
Cc1ccc(-c2cc3nc(-c4ccccc4)cc(NCCCO)n3n2)cc1	83.2	0	0	0	72.0	54.3
Cn1cccc1/C=C1\SC(=S)N(NC(=O)c2cccc(Cl)c2)C1=O	0	0	0	0	-	-
Cc1c(Cl)cccc1NC(=O)CCCN1C(=O)c2cccnc2C1=O	0	0	0	0	-	-
C[C@H](NC(=O)c1ccc2c(c1)OCO2)c1nnc2ccccn12	0	-	0	0	-	-
COc1ccc(CCn2c(=N)c(C(=O)NCC3CCCO3)cc3c(=O)n4ccccc4nc32)cc1 (stereo not given)	0	0	0	0	-	-
COC(=O)c1ccc(Cl)cc1N(Cc1c(F)cccc1Cl)S(C)(=O)=O	0	0	0	0	-	-
Cc1c(C)n2c3c(cccc13)CC2	0	0	0	0	-	-
